PubChem BioAssay AID1159580 (chemical genetic matrix, 2015)
“And” between values parts separate entries of the source, which are not always exact repeats. Equal values may be shown once. The campaign covered roughly 5,500 compounds. About 2,000 (36%) were called active. Another 18% or so got no clear call; they are omitted. Rule as the data show it: active = normalized growth mostly below about 0.91 (no sharp cut-off); inconclusive = no clear call, values can overlap the other calls; inactive = mostly above about 0.92. This is one part of the list.

Test: chemical genetic growth profiling, strain panel (AID 1159580);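 also: tested at 20 µM; growth read once vehicle control cultures reached saturation at 30 °C; 1 = growth at the plate median or of vehicle wells; lower values mean less growth of the strain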
Conditions: S. cerevisiae deletion strains, growth OD

Measured: normalized growth

C/C=C/c1ccc2c(c1)OCO2
inactive: locus YAL013W, strain DEP1, stronger effect = lower value 1.01 | locus YAL021C, strain ccr4, stronger effect = lower value 1.02 | locus YAL026C, strain drs2, stronger effect = lower value 1.02 | locus YAL030W, strain snc1, stronger effect = lower value 1.02 | locus YBL061C, strain skt5, stronger effect = lower value 1.02 | locus YBR009C, strain hhf1, stronger effect = lower value 1.02 | locus YBR021W, strain FUR4, stronger effect = lower value 1.02 | locus YBR023C, strain chs3, stronger effect = lower value 1.02 | locus YBR171W, strain sec66, stronger effect = lower value 1.03 | locus YBR229C, strain ROT2, stronger effect = lower value 1.01 | locus YBR231C, strain swc5, stronger effect = lower value 1.02 | locus YBR279W, strain paf1, stronger effect = lower value 1.02 | locus YCL011C, strain gbp2, stronger effect = lower value 1.01 | locus YCL016C, strain dcc1, stronger effect = lower value 1.02 | locus YCL029C, strain bik1, stronger effect = lower value 1.01 | locus YCL061C, strain MRC1, stronger effect = lower value 1 | locus YCL069W, strain vba3, stronger effect = lower value 1.02 | locus YCR088W, strain abp1, stronger effect = lower value 1.02 | locus YDL005C, strain med2, stronger effect = lower value 1.02 | locus YDL035C, strain GPR1, stronger effect = lower value 1.02 | locus YDL040C, strain nat1, stronger effect = lower value 1.02 | locus YDL074C, strain BRE1, stronger effect = lower value 1.07 | locus YDL101C, strain DUN1, stronger effect = lower value 1.02 | locus YDL134C, strain PPH21, stronger effect = lower value 1 | locus YDL185W, strain tfp1, stronger effect = lower value 0.998 | locus YDL192W, strain arf1, stronger effect = lower value 1.01 | locus YDR001C, strain nth1, stronger effect = lower value 1 | locus YDR069C, strain doa4, stronger effect = lower value 1.04 | locus YDR101C, strain arx1, stronger effect = lower value 1.04 | locus YDR137W, strain rgp1, stronger effect = lower value 0.994 | locus YDR150W, strain NUM1, stronger effect = lower value 1.01 | locus YDR159W, strain sac3, stronger effect = lower value 1.02 | locus YDR162C, strain NBP2, stronger effect = lower value 1 | locus YDR195W, strain ref2 0.988 | locus YDR297W, strain sur2, stronger effect = lower value 1.02 | locus YDR318W, strain mcm21, stronger effect = lower value 0.991 | locus YDR334W, strain swr1, stronger effect = lower value 1.02 | locus YDR335W, strain msn5, stronger effect = lower value 1.02 | locus YDR388W, stronger effect = lower value 1.01 | locus YDR392W, strain spt3, stronger effect = lower value 0.912 | locus YDR502C, strain sam2, stronger effect = lower value 1.01 | locus YEL003W, strain gim4, stronger effect = lower value 1.02 | locus YEL037C, strain rad23, stronger effect = lower value 1.01 | locus YEL061C, strain CIN8 (second series), stronger effect = lower value 1.01 | locus YEL061C, strain CIN8, stronger effect = lower value 1.01 | locus YER015W, strain faa2, stronger effect = lower value 1.01 | locus YER016W, strain bim1, stronger effect = lower value 1.02 | locus YER110C, stronger effect = lower value 1.01 | locus YER111C, strain swi4, stronger effect = lower value 1.01 | locus YER155C, strain BEM2 (second series), stronger effect = lower value 0.997 | locus YER155C, strain BEM2, stronger effect = lower value 1.01 | locus YER167W, strain BCK2, stronger effect = lower value 1.01 | locus YFR010W, strain ubp6, stronger effect = lower value 1.02 | locus YGL078C, strain dbp3, stronger effect = lower value 1.02 | locus YGL086W, strain mad1, stronger effect = lower value 1.05 | locus YGL167C, strain pmr1, stronger effect = lower value 1.02 | locus YGL173C, strain kem1, stronger effect = lower value 1.02 | locus YGL227W, strain vid30, stronger effect = lower value 1.02 | locus YGL240W, strain doc1, stronger effect = lower value 1.01 | locus YGL248W, strain PDE1, stronger effect = lower value 1.02 | locus YGL253W, strain hxk2, stronger effect = lower value 1.02 | locus YGR078C, strain PAC10, stronger effect = lower value 1.01 | locus YGR135W, strain pre9, stronger effect = lower value 1.01 | locus YGR252W, strain gcn5, stronger effect = lower value 0.972 | locus YHR013C, strain ard1, stronger effect = lower value 1.09 | locus YHR027C, strain rpn1, stronger effect = lower value 1.02 | locus YHR030C, strain SLT2, stronger effect = lower value 1.01 and 0.978 | locus YHR079C, strain IRE1 (second series), stronger effect = lower value 1 | locus YHR079C, strain IRE1, stronger effect = lower value 0.98 | locus YHR094C, strain hxt1, stronger effect = lower value 0.994 | locus YHR129C, strain ARP1, stronger effect = lower value 1.01 | locus YHR142W, strain chs7, stronger effect = lower value 1.03 | locus YHR200W, strain rpn10, stronger effect = lower value 1.01 | locus YIL066C, strain RNR3, stronger effect = lower value 1.02 | locus YIL073C, strain SPO22, stronger effect = lower value 1.06 | locus YIL125W, strain kgd1, stronger effect = lower value 1.01 | locus YIR030C, strain dcg1, stronger effect = lower value 0.998 | locus YJL092W, strain hpr5, stronger effect = lower value 1.01 | locus YJL095W, strain BCK1 (second series), stronger effect = lower value 1.02 | locus YJL095W, strain BCK1, stronger effect = lower value 1.02 and 0.98 | locus YJL115W, strain asf1, stronger effect = lower value 1.03 | locus YJL129C, strain trk1, stronger effect = lower value 1.03 | locus YJL134W, strain LCB3, stronger effect = lower value 1.01 | locus YJL154C, strain vps35, stronger effect = lower value 1 | locus YJL164C, strain tpk1, stronger effect = lower value 1.01 | locus YJL166W, strain qcr8, stronger effect = lower value 1.01 | locus YJL168C, strain set2, stronger effect = lower value 1.01 | locus YJL187C, strain SWE1 (second series), stronger effect = lower value 1.03 | locus YJL187C, strain SWE1, stronger effect = lower value 1.01 | locus YJR043C, strain POL32, stronger effect = lower value 1.02 | locus YJR066W, strain TOR1, stronger effect = lower value 0.948
